Test results: the supplement of paper PMC6555819

Columns and labels:
Assay in all cases: PBM binding z-score (relative to random genomic background probes); higher = stronger binding; sequences stand for … in GC…GCGATTGACAGCGTAGAATGAAGG
[1] = system: RARb homodimer (NR concentration 270 nM)
Summary of the method: (§1)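 Regression normalization was applied to scanned fluorescence from custom Agilent 4×180K protein-binding microarrays. Before scanning, arrays were incubated 1 h with ligand-free nuclear receptor dimers, and binding was detected with antibodies against each partner (one per run). Binding z-scores use the random background probes as reference.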

[2] = system: RARg:RXRa (NR concentration 270 nM, RXRa partner concentration 90 nM)
Summary of the method: as §1

[3] = system: RARg homodimer (NR concentration 270 nM)
Summary of the method: as §1

[4] = system: RXRa DBDmut IVT, anti-RXR (DBD mutation: RXRa K156A/R161A, NR concentration 90 nM)
Summary of the method: as §1

[5] = system: RXRa homodimer (NR concentration 180 nM)
Summary of the method: as §1

[6] = system: THRa:RXRa (NR concentration 90 nM, RXRa partner concentration 90 nM)
Summary of the method: as §1

[7] = system: THRa homodimer (NR concentration 90 nM)
Summary of the method: as §1

[8] = system: VDR homodimer (NR concentration 270 nM)
Summary of the method: as §1

Sequence	PBM binding z-score [1]	PBM binding z-score [2]	PBM binding z-score [3]	PBM binding z-score [4]	PBM binding z-score [5]	PBM binding z-score [6]	PBM binding z-score [7]	PBM binding z-score [8]
CCTAGCAGGCCAGGGGCACTCAAGCATTTCGCTT	-0.0718	-0.38	-0.0557	-1.12	-0.341	-0.336	-1.01	-0.769
CCTCGGAGGACAGTAGGTCAGAGCTGTCCGCTTT	2.39	2.09	2.06	0.0907	0.614	1.43	-0.152	-0.282
GCTGCTAGGTCAGGTTGATCAGCTAACGGGTACG	2.24	2.65	3.71	0.558	1.14	1.73	0.499	0.442
CGAAGGAGGGCATGAGTTGATAGCAAATGCCGAT	0.409	0.997	1.45	0.567	0.619	0.292	-0.803	0.969
AGTCAAAGTTCATCTAGCTAACGTAAGATATGCT	3.76	5.27	6	4.58	4.7	1.67	-0.302	4.9
TTACCAAGGTGAGCAGAGGTCGTTGATCCAACTC	2.31	1.68	1.26	-0.0246	2.03	3.54	0.587	1.28
GCCACTGGGGCATCAGCAGGTTACCATAACTTAA	0.865	0.714	0.439	-0.45	0.212	0.803	-0.0926	-0.602
CGTCCAAGGTCAATGCTAGGTCGGTGAAAGCATT	4.24	6.11	6.15	3.31	4.83	3.79	1.98	2.04
CTCGAAGGGTCGTGCTCAGGTGAGTATACCAAAC	1.59	3.39	2.01	1.01	2.52	3.65	0.851	0.628
GGAACGAGGGCAAAATTGATAGCATCTGTCGACG	0.53	0.822	1.08	2.03	0.69	0.648	-0.431	0.356
TCATATAGGTAGACAGGTGAAAGTCCGTAAGTTA	0.985	0.378	0.361	1.68	0.907	0.763	0.486	0.286
ACTAGTTGGTCCGCTGAGGTCACACACAATTCGG	3.85	3.69	2.81	1.37	3.71	4.4	5.42	4.08
CGTCAAAGTTCAACTAAGGTAACGCAAAGCACGC	4.28	5.94	6.37	4.62	4.92	5.48	2.13	3.54
CCTACTGGGCAATTCAGAGGTCATTGATCATATG	3.57	3.21	2.73	0.679	3.76	2.98	1.16	3.05
AGTCAAAGTTCACTAAGTAACGTAAGATTCAGCT	3.31	4.63	5.16	4.1	3.9	1.55	-0.0534	3.4
ACTATTAGTTGAGACGAGGGCAAACGATAGGTTG	0.968	0.74	0.778	0.626	0.323	2.42	0.104	1.39
GCGACTGGGGCATCAGCAGGTTACCATTACTTAA	1.18	0.735	0.488	0.25	0.246	0.833	0.247	-0.0861
GGAACGAGGGCAAGTCGATAGCAGAGTTTGATGG	1.18	1.36	2	1.89	0.701	0.983	-0.0774	1.08
CCTACTGGGCCAAAGGTCATTGGTTCCAATGCTC	4.8	5.8	4.77	0.919	6.11	3.37	0.894	2.85

Sequence	PBM binding z-score [1]	PBM binding z-score [2]	PBM binding z-score [3]	PBM binding z-score [4]	PBM binding z-score [5]	PBM binding z-score [6]	PBM binding z-score [7]	PBM binding z-score [8]
GCTAGTTGGTCAGTAAAAGGTCACACCCCGGTCG	5.28	5.17	4.3	0.0893	4.86	3.57	2.15	1.43
TCTCGGAGGACACGAAGGGCAGAGCTTTCCAGAG	1.42	0.796	1.71	0.216	-0.0528	1.33	0.123	-0.0061
CAAACTAGGCCACGAAAGGTCAAAGTCGAATGAC	4.95	6.06	5.76	1.47	6.58	4.26	0.939	2.37
TATAGCAGGCCAGAGGGTCACTCAAGAGGTACGG	2.58	2.61	2.09	-1	2.67	1.76	-0.288	0.651
ATCTCTAGGTAAAAGTTCAGTCAATCCCGAGGAT	2.54	2.1	2.2	1.12	1.7	1.53	0.584	2.36
ATCGAAAGGTCGAAGTTGAGTATACCCACCCGAA	2.55	4.07	3.83	1.9	4.79	2.01	-0.00538	1.02
TCATATAGGTAAAGGTGAAAGGCGAACGATATGA	1.51	1.67	1.39	0.748	2.24	1.7	-0.314	-0.263
ATATGTAGGTTATCGGGTCTTTCAGTTTGCGCAT	1.23	0.844	0.939	0.92	1.03	1.08	1.3	1.44
TCTTGTGGATCAGCAGGTTAAGAAAGCTGGCCAA	0.366	-0.0321	-0.331	0.589	0.119	0.227	-0.125	0.0128
TCATGTAGGTAAAAGGTGAAAGTCGGTGTGGTAA	2.05	1.81	0.855	1.49	2.61	1.75	0.569	0.332
AATACAGGGTCACTACGCCAGAGTAGGTACGAAT	3.19	5.26	4.83	3.03	5.7	3.5	1.33	3.21
AGAATGATGTTAAGATCAGGGAAACAGAATACAT	-0.787	0.187	0.295	-0.58	0.00873	-0.153	-0.703	-0.555
TTACCAAGTTGAAGGTCGTTGATCCCTCTGTAGA	1.15	0.339	0.342	1.07	1.2	1.26	0.0178	1.49
ATCTCTAGGTAAAAGTTCAGTGTATCCCGAGGAT	2.33	1.84	2.05	1.12	1.49	1.43	0.678	2.3
ATCTCTAGTTAAAGATAGTTCAGTGAATGCAAAT	1.14	0.636	0.66	0.396	0.579	0.486	0.212	0.858
TCGAGTAGGTTAGTCGTGGCATTCAGCCAACATA	-0.359	-0.49	-0.451	-0.0351	-0.388	-0.461	-1.11	-0.659
TAGCATAGGTCATGGGCCAGTATACCACGCGAAC	3.37	5.5	4.93	0.253	5.71	2.67	-0.279	0.267
GCGATTGGGGCAAAGCAGGTTACCATAAGGTTGG	1.1	0.454	0.635	0.0691	0.619	3.01	0.281	0.0482
CGAACTATGTCAGAACAGGACAGTGAAGGATGAT	0.293	0.443	0.879	-0.123	0.167	0.953	-0.106	0.0831

Sequence	PBM binding z-score [1]	PBM binding z-score [2]	PBM binding z-score [3]	PBM binding z-score [4]	PBM binding z-score [5]	PBM binding z-score [6]	PBM binding z-score [7]	PBM binding z-score [8]
TGAATGAGGTTATGAGATCAGGGAACGTTGCAAA	0.266	1.6	1.13	0.145	2.19	1.95	0.132	0.305
TCTAGCAGGCCAGAGGGTCATTCAAGAGGTACGG	2.65	2.78	2.02	0.504	2.87	1.83	-0.373	1.28
TCATTTAGGTAAATGCTAGGTGAAAGTCCGATCT	0.541	0.116	0.0576	1.57	0.519	1.69	0.878	0.0956
CCTAGCAGGCCAGGGTCTCTCAAGCATTTCGCTT	-0.597	-0.659	-0.606	-0.912	-0.675	-0.53	-0.611	-0.871
TGGCCTAGGTCATTGGGCCAGTATAGTACGCATC	2.71	3.81	4.21	0.818	2.68	2.71	0.295	0.451
TCTCGGAGGACACGAATGTCAGAGCTTTCCAGAG	0.771	0.642	1.42	0.518	0.168	1.23	0.52	-0.491
CCTACTAGGCCATCAGGTCATTGATATCAACGTT	3.07	2.45	2.56	1.43	1.71	3.32	3.28	2.51
CAAACTAAGTCAAGGTCAAAGTCGGTTTGTGCCA	4.04	4.35	4.17	2.72	4.85	4	3.38	4.09
AGAATGATGTTATACGTAGATCAGGGAAGAAAGT	-0.0497	0.194	0.393	-0.231	-0.0318	-0.0993	-0.533	-0.17
GCTTACGGGTCACAGGTTATAGCATGAATAGAAT	2.95	5.09	4.66	2.03	5.84	2.86	0.315	0.608
TCTAGCAGGCCAGAGGGTCACTCAAGAGGTACGG	2.8	2.56	2.39	-0.167	2.61	1.54	-0.299	0.59
GCTGATAGGTCAGGTTGGTCAGCTAACGGGTACG	3.37	3.84	4.49	0.3	2.6	1.46	-0.126	0.351
CAGACTAGGTCAAGAGGTCAAAGTCCGCTTCCCG	5.34	8	7.45	2.6	7.71	4.23	2.26	3.84
TAGCCTAGGTCATTGGGCCAGTATCGTACGCATC	2.91	3.85	4	1.73	2.84	2.87	1.01	1.43
TCTAGTTGGTCACGGAGGTCACAGACGACGGGTA	4.64	4.79	4.98	1.02	5.24	3.72	2.35	2.78
CCTACTGGGCTAAAAAGGTCATTGATGCCGATAA	4.14	4.08	3.54	0.543	4.39	3.01	0.22	2.22
GCATATAGGTAATGCAAGGTGAAAGTCCGATTGT	0.843	0.513	0.479	0.239	0.519	4.1	0.825	-0.0965
CCTAGTAGGCCAGGGTCACTCAAGCATTTCGCTT	3.03	3.04	2.56	0.104	3.3	2.94	1.18	1.6
TCAGACAGGTGAAGGTACCTCAGGTACGCAGTCG	0.421	0.412	0.332	1.1	1.05	0.941	0.205	0.0555
